Source: PubChem BioAssay
The list is not random: actives were taken first. Their share in the collection is about 1.1%.
GALR2 agonist = GALR2 (human) receptor agonism. O43603. GALR2-expressing cells, agonist activation read-out. activation, % (concentration not given with the values). 140,000 tested, 0.48% active. AID 803; in the data active means activation above about 5%, passing the limit was not always enough;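 further: 0% = vehicle buffer wells and 100% = reference agonist at full effect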
S1P2 agonist = agonists of human S1P2 receptor; O95136; S1P2-expressing cell line, agonist reporter read-out; activation, % at 4.5 µM; 97,000 tested, 0.46% active; AID 729; in the data active means activation above about 16%;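 further: 0% = vehicle low control and 100% = maximal reference agonist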
Target sequence (O95136 whole entry, looked up): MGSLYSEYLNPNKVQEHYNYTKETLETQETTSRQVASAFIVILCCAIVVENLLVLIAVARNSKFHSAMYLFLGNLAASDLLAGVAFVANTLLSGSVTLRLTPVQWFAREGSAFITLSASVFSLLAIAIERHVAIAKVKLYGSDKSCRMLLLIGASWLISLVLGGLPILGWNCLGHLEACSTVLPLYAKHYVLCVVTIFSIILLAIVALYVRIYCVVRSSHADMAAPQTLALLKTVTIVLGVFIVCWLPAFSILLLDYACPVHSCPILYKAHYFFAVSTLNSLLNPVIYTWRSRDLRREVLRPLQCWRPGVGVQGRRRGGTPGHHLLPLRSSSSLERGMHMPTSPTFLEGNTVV
GALR2 antag = GALR2 (human) receptor antagonism; GALR2-expressing cells, antagonist mode; inhibition, % at 4 µM; 140,000 tested, 0.39% active; AID 828; in the data active means inhibition above about 27%;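 further: cells stimulated with galanin 1-16 at roughly its EC80; 0% = agonist challenge control and 100% = basal control without agonist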
S1P2 blocker = antagonists of human S1P2 receptor; O95136; cell-based S1P2 antagonist assay, inhibition at 5 uM; inhibition, % at 5 µM; 97,000 tested, 0.21% active; in the data active means inhibition above about 45%;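 further: CRE beta-lactamase reporter cells expressing human S1P2 stimulated with S1P; 0% = agonist at EC80 alone and 100% = agonist plus reference antagonist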
GALR2 agon conf = confirmation of human galanin receptor 2 (GALR2) agonists | shares compounds with GALR2 agonist | GALR2-expressing cells, agonist activation | 460 tested, 10% active | activation, % at 5.6 µM; in the data active means activation above about 8.4%;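 further: 0% = buffer-only vehicle wells and 100% = full reference agonist response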
BLA act counter = activates beta-lactamase reporter in GALR2 agonist counterscreen. shares compounds with GALR2 agonist. AID 865. 460 tested, 10% active. CHO NFAT-bla reporter, beta-lactamase FRET activation. activation, % at 5.6 µM;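 active means activation above the screen-wide mean activation plus 3 SD, cut at about 8% in these data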;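 further: 0% = DMSO with PBS wells and 100% = thapsigargin positive control wells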
Starred values were filed as active, the others as inactive.

Screening CC(=O)c1nn(-c2ccccc2)cc1C(=O)c1ccc(Br)cc1 returned GALR2 agonist 9.4*, GALR2 antag -4, GALR2 agon conf 6 and BLA act counter 1.
For CCSc1nnc(-c2cccnc2)n1-c1ccc(C)c(Cl)c1 the results were GALR2 agonist 9, S1P2 agonist -3, GALR2 antag -32, S1P2 blocker -6, GALR2 agon conf 0 and BLA act counter 0.
Clc1ccc(C2=Nn3c(nnc3-c3n[nH]c4c3CCC4)SC2)cc1Cl was read as GALR2 agonist 5.2*, S1P2 agonist -4, GALR2 antag -12 and S1P2 blocker -15.
`COc1ccc(Cc2nc(C(=O)Nc3ccc(OC)cc3)cs2)cc1` gave GALR2 agonist 27*, S1P2 agonist -6, GALR2 antag -5, S1P2 blocker 0, GALR2 agon conf -2 and BLA act counter -4.
CN(C)CCNC(=O)NC(=O)c1ccc(Cl)cc1 was read as GALR2 agonist 21*, GALR2 antag 5, GALR2 agon conf -1 and BLA act counter -2.
`O=c1cc(-c2c(F)c(F)c(F)c(F)c2F)oc2ccccc12` gave GALR2 agonist -2, S1P2 agonist 1, GALR2 antag 8 and S1P2 blocker 16.
`O=c1[nH]ncn2cccc12` gave GALR2 agonist 25*, S1P2 agonist -5, GALR2 antag -12, S1P2 blocker 9, GALR2 agon conf -1 and BLA act counter -2.
CC1=CC(C)(C)N(C(=O)CSc2nnc(N)s2)c2cc(C)c(C)cc21 was read as GALR2 agonist 43*, S1P2 agonist 0, GALR2 antag -10, S1P2 blocker -14, GALR2 agon conf 0 and BLA act counter -1.
COc1coc(C(O)CN)cc1=O (stereo not drawn) was read as GALR2 agonist -3 and GALR2 antag 3.
CCOC(=O)C1=C(C)Nc2sc(C(=O)c3ccc(OC)cc3)c(N)c2C1c1ccc(C(=O)OC)cc1 (stereo not drawn) was read as GALR2 agonist 5.6* and GALR2 antag -2.
`COc1ccc(NS(=O)(=O)Cc2ccccc2Cl)cn1` gave GALR2 agonist 0, S1P2 agonist -6, GALR2 antag 2 and S1P2 blocker 20.
COc1ccc(Nc2sc(C(=O)c3ccc(Cl)cc3)c(N)c2C(=O)Nc2ccccc2OC)cc1 was read as GALR2 agonist 14*, S1P2 agonist -2, GALR2 antag -7, S1P2 blocker -13, GALR2 agon conf -2 and BLA act counter -2.
For Cn1c(SCC(=O)Nc2ccc(NC(=O)c3cccs3)cc2)nnc1-c1ccncc1 the results were GALR2 agonist 0, S1P2 agonist -1, GALR2 antag -10 and S1P2 blocker -10.
Screening CCOc1cccc(SCc2noc(C(=O)NCCOC)c2C(=O)O)c1 returned GALR2 agonist 59*, S1P2 agonist -9, GALR2 antag -3, S1P2 blocker 8, GALR2 agon conf 0 and BLA act counter 1.
Cc1c(/C=N/n2cnnc2)c2ccccc2n1CCOc1ccc(Cl)cc1 was read as GALR2 agonist 2, S1P2 agonist -3, GALR2 antag 2 and S1P2 blocker -17.
`CCN(CC)S(=O)(=O)c1ccc(N2CCN(S(=O)(=O)c3ccc4c(c3)OCCO4)CC2)nc1` gave GALR2 agonist 0, S1P2 agonist -1, GALR2 antag 3 and S1P2 blocker -18.
For CC1CCc2cc(F)cc3c(O)c(C(=O)NCc4ccco4)c(=O)n1c23 (stereo not drawn) the results were GALR2 agonist 9.5*, S1P2 agonist -10, GALR2 antag 0, S1P2 blocker 17, GALR2 agon conf 0 and BLA act counter -1.
CCN(CC)S(=O)(=O)c1ccc(OC)c(NC(=S)Nc2cccc(C)c2C)c1 was read as GALR2 agonist -1 and GALR2 antag 2.
For O=C(NCCc1ccccc1)C(=O)N/N=C/c1ccccc1C(F)(F)F the results were GALR2 agonist 10, S1P2 agonist -5, GALR2 antag -4, S1P2 blocker -1, GALR2 agon conf -1 and BLA act counter -1.
Screening Cc1ccc(C(=O)NNC(=O)c2cccc(S(=O)(=O)N3CCN(c4ccccc4)CC3)c2)cc1 returned GALR2 agonist 0 and GALR2 antag 14.
`CC(C)OC(=O)c1cc2ccccc2[nH]1` gave GALR2 agonist -2, S1P2 agonist -5, GALR2 antag 0 and S1P2 blocker -23.
Screening Cc1ccc2nc3c(cc(C(=O)NCCCn4ccnc4)n3C)c(=O)n2c1 returned GALR2 agonist 0, S1P2 agonist 5, GALR2 antag 8 and S1P2 blocker -20.
CC(C)(C)C(=O)NC(=S)Nc1cc(C(F)(F)F)ccc1N1CCOCC1 was read as GALR2 agonist 8, S1P2 agonist 3, GALR2 antag 0, S1P2 blocker -47, GALR2 agon conf 0 and BLA act counter 3.
For Cc1ccc(SCCC(=O)Nc2cccc(N(C)S(C)(=O)=O)c2)cc1 the results were GALR2 agonist -3, S1P2 agonist -4, GALR2 antag 3 and S1P2 blocker 2.
For N=c1c(-c2nc3ccccc3[nH]2)cc(C(=O)c2cccs2)nn1-c1ccc(Cl)cc1 the results were GALR2 agonist -2, S1P2 agonist 30*, GALR2 antag 3 and S1P2 blocker -29.
For COc1ccc(C(=O)c2ccc(OC)c(OC)c2)cc1OC the results were GALR2 agonist -3, S1P2 agonist 0, GALR2 antag -2 and S1P2 blocker 7.
For Nc1nc(-c2ccccc2)cn1N the results were GALR2 agonist -1, S1P2 agonist -1, GALR2 antag -16 and S1P2 blocker 5.
`COc1cc2nc(/C=C/c3cc(OC)c(OC)c(OC)c3)sc2cc1SC` gave GALR2 agonist 14*, GALR2 antag -4, GALR2 agon conf 6 and BLA act counter 9.0*.
`CN(CC(O)CON=C1c2ccccc2-c2ccccc21)S(=O)(=O)c1ccc(Br)cc1` (stereo not drawn) gave GALR2 agonist 11*, GALR2 antag -12, GALR2 agon conf 0 and BLA act counter 1.
O=C(O)c1c[nH]ccc1=O was read as GALR2 agonist 12*, S1P2 agonist -7, GALR2 antag 5, S1P2 blocker 24, GALR2 agon conf -1 and BLA act counter -3.
O=C(N/N=C/c1cc(Cl)cc([N+](=O)[O-])c1O)NC12CC3CC(CC(C3)C1)C2 was read as GALR2 agonist 21*, GALR2 antag 0, GALR2 agon conf -1 and BLA act counter -3.
`O=C(CC(C(=O)O)c1ccccc1)Nc1cccc2ccccc12` (stereo not drawn) gave GALR2 agonist 0 and GALR2 antag 2.
For COC(=O)c1cc2c(=O)n3ccccc3nc2n(Cc2cccnc2)c1=N the results were GALR2 agonist 1, S1P2 agonist 2, GALR2 antag 0 and S1P2 blocker 12.
`Cc1ccccc1NC1=CC(=O)CC(C)(C)C1` gave GALR2 agonist -3, S1P2 agonist -4, GALR2 antag 7 and S1P2 blocker -5.
`O=C(C(Sc1ccccc1)c1ccccc1)N1CCOCC1` (stereo not drawn) gave GALR2 agonist -1 and GALR2 antag 5.
